Assay results taken from PubChem BioAssay (NCATS).
Several values for one entry are separate records, joined by “and”; a condition that tells them apart may be missing. Identical values can stand only once. Results filed as inconclusive are left out. Activity calls are given as the source filed them. Unless noted, calls follow the shape of the dose curve; as a rule, active = well fitted curve in the direction sought with a large enough effect; inconclusive = small, poorly fitted or top-dose-only effect, or another doubt; inactive = no such curve, though single readings can be large; an effect the other way counts as inactive or inconclusive.

What was measured:
[1] = qHTS assay for small molecule disruptors of the mitochondrial membrane potential - 1 hr assay (AID 651754; calls by dose curve; also: % is scaled to controls: 0 for no effect and ±100 for the full control effect; nearly all actives have a fitted effect of over 35% in size)
Method in brief: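 In this qHTS format, a 1 hr compound treatment of HepG2 cells precedes Mito-MPS staining, and membrane potential is judged from aggregate (red) against monomer (green) fluorescence intensity.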

[2] = qHTS assay for small molecule disruptors of the mitochondrial membrane potential - 5 hr assay (AID 651755; calls by dose curve; also: % is scaled to controls: 0 for no effect and ±100 for the full control effect; nearly all actives have a fitted effect of over 40% in size)
Method in brief: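 Seed HepG2 overnight, add compound, incubate 5 hr at 37C and 5% CO2, stain 30 min with Mito-MPS, then measure monomer (490/535 nm) and aggregate (540/590 nm) fluorescence.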

[3] = target: Tumor necrosis factor (Homo sapiens) (UniProt P01375); experiment: qHTS assay to identify small molecules that stimulate Tumor Necrosis Factor-alpha (TNF-alpha) secretion (AID 651757; active = well fitted curve in the direction sought with a large enough effect in the signal ratio; the % refers to the signal ratio; also: 0% is about no effect)
Tumor necrosis factor (Homo sapiens), sequence (P01375 whole entry, looked up): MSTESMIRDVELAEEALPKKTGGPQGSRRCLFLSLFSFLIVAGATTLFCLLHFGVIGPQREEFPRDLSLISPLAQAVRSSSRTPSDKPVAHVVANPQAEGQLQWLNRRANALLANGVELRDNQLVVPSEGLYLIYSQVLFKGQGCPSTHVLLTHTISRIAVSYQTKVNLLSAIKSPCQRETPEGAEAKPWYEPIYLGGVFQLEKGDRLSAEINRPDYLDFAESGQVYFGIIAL
Method in brief: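 Using 3000 THP-1 cells per well, compounds and controls were applied for 17 hrs at 37 C. Detection followed with two labeled anti-TNF-alpha antibodies (cryptate donor, XL665 acceptor) for 3 hr at room temperature, measured by TR-FRET.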

[4] = qHTS assay for environmental chemicals that activate the Aryl hydrocarbon Receptor (AhR) signaling pathway (AID 651777); settings: 1A2-DRE human hepatoma cells, luciferase, 24 h; activation: active compounds read high; also: % of control where 0% means no effect; nearly all actives have a fitted effect of over 15% in size
Method in brief: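 Induction of CYP1A2 transcription through AhR is detected by luciferase in 1A2-DRE hepatoma cells. Compounds or DMSO act for 24 hr at 37 C before a 30 min One-Glo step at room temperature.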

[5] = target: Peroxisome proliferator-activated receptor alpha (Homo sapiens) (UniProt Q07869); experiment: qHTS assay for small molecule agonists of the peroxisome proliferator-activated receptor alpha (PPARalpha) signaling pathway (AID 651778); settings: PathHunter PPARalpha complementation, chemiluminescence, 6 h; active compounds read high; also: % of control where 0% means no effect
Peroxisome proliferator-activated receptor alpha (Homo sapiens), sequence (Q07869 whole entry, looked up): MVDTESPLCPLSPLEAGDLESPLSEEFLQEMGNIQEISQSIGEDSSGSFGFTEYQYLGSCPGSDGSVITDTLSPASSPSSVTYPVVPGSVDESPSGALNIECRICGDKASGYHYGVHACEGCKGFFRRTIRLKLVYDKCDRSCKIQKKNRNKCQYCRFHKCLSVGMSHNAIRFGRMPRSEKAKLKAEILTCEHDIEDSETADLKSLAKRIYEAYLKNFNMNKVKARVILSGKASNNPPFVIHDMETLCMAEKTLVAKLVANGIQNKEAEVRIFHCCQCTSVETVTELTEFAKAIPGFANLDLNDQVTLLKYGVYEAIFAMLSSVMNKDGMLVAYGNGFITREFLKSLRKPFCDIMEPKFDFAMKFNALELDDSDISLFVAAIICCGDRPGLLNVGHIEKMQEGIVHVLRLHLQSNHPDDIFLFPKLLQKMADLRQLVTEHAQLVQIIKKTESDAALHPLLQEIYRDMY
Method in brief: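 Cells plated at 2,000/well and held overnight at 37 C, 5% CO2, then compound added by pin tool for 6 hr; after PathHunter detection reagent and 60 min at room temperature, chemiluminescence from enzyme complementation was read.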

[6] = target: Nuclear receptor ROR-gamma (Homo sapiens) (UniProt P51449); experiment: qHTS assay for small molecule antagonists of the retinoid-related orphan receptor gamma (ROR-gamma) signaling pathway (AID 651802);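 also: CHO cells with doxycycline-induced ROR-gamma expression; luciferase reporter luminescence driven by ROR response element; series mostly up to about 92 µM; % is scaled to controls: 0 for no effect and ±100 for the full control effect; nearly all actives have a fitted effect of over 60% in size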
Nuclear receptor ROR-gamma (Homo sapiens), sequence (P51449 whole entry, looked up): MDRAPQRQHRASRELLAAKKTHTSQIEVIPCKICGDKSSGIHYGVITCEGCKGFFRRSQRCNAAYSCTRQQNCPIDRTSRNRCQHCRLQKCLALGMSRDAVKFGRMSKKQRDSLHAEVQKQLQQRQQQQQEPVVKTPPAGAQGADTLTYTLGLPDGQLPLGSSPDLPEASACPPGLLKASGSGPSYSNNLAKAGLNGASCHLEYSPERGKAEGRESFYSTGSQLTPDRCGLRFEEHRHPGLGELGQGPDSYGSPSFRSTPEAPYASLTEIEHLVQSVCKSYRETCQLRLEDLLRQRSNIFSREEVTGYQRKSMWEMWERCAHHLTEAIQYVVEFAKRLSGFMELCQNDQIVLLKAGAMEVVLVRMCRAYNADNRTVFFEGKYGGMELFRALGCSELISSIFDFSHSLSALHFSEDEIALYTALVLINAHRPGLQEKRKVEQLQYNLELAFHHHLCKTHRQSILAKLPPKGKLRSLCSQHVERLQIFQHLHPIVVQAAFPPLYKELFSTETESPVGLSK
Method in brief: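 Doxycycline-induced reporter activity in engineered CHO cells (TET-inducible ROR, RORE-LUC) was measured by luminescence after 16hr compound exposure at 37C.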

[7] = qHTS assay for small molecule antagonists of the retinoid-related orphan receptor gamma (ROR-gamma) signaling pathway - cell viability counter screen (AID 720652; active = well fitted curve in the direction sought with a large enough effect in the repeat runs; an effect the other way counts as inactive or inconclusive;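 also: CHO reporter cells with doxycycline-induced ROR-gamma expression; series mostly up to about 92 µM; compound exposure lasted 16 hr before ATP read; % is scaled to controls: 0 for no effect and ±100 for the full control effect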)
Method in brief: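 ATP-based viability readout in the ROR-gamma reporter CHO cells after 16 hr compound exposure under doxycycline induction.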

[8] = qHTS assay for small molecule agonists of the antioxidant response element (ARE) signaling pathway measured by Nrf2-dependant transcriptional activity - cell viability counter screen (AID 720653; active = well fitted curve in the direction sought with a large enough effect in the repeat runs; an effect the other way counts as inactive or inconclusive; also: % is scaled to controls: 0 for no effect and ±100 for the full control effect); settings: ARE-bla HepG2 viability, CellTiter-Glo ATP luminescence, 16 h; active compounds read low
Method in brief: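 ARE-bla HepG2 cells (2,000/well) rested 5 hrs at 37C/5% CO2, then exposed to compounds in DMSO for 16 hrs. Viability was read in the same wells as intracellular ATP by luminescence, 30 min at room temperature after reagent addition.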

[9] = qHTS assay for cell viability of HEK293 cells (AID 743288); settings: ATP luminescence (CellTiter-Glo), 18 h, active compounds read low; also: % is scaled to controls: 0 for no effect and ±100 for the full control effect; nearly all actives have a fitted effect of over 50% in size
Method in brief: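 Quantitative high-throughput screen: compounds were pinned onto parental HEK293 cells (2,000 per well) after a minimum 5 h settling at 37 C, incubated 18 h at 37 C, and intracellular ATP measured by luciferase luminescence.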

[10] = qHTS assay for cell viability of the p53RE-bla HCT-116 cell line (AID 743292); also: % is scaled to controls: 0 for no effect and ±100 for the full control effect; nearly all actives have a fitted effect of over 55% in size
Method in brief: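 In this qHTS counter-screen, metabolically competent p53RE-bla HCT-116 cells were counted via their ATP content. Compounds were applied for 16 h at 37 C and luciferase-coupled luminescence was measured.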

[11] = target: Nuclear receptor subfamily 1 group I member 2 (Rattus norvegicus) (UniProt Q9R1A7); experiment: qHTS assay for small molecule activators of the rat pregnane X receptor (rPXR) signaling pathway (AID 651751; call rule not given here; also: 0% is about no effect); settings: rPXR reporter cells, luciferase (One-Glo), 24 h
Nuclear receptor subfamily 1 group I member 2 (Rattus norvegicus), sequence (Q9R1A7 whole entry, looked up): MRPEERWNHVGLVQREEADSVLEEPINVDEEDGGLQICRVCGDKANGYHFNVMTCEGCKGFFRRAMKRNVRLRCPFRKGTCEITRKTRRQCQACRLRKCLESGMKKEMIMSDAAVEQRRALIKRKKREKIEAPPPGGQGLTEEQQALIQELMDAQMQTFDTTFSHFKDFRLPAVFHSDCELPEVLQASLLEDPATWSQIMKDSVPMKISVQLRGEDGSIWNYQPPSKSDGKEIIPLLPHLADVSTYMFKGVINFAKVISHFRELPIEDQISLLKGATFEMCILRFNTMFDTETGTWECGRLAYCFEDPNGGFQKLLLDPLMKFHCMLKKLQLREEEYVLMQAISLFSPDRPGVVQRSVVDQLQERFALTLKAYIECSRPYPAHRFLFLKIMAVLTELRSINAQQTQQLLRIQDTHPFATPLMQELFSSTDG

[12] = qHTS assay for small molecule activators of the human pregnane X receptor (PXR) signaling pathway (AID 720659; call rule not given here; also: 0% is about no effect)
[13] = qHTS assay for small molecule agonists of the antioxidant response element (ARE) signaling pathway measured by Nrf2-dependant transcriptional activity (AID 720636; active = well fitted curve in the direction sought with a large enough effect in the repeat runs; an effect the other way counts as inactive or inconclusive;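 also: HepG2 cells with an ARE-driven luciferase reporter; % of control where 0% means no effect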)
Method in brief: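 We exposed ARE-luc HepG2 cells, seeded in assay medium with 1% dialyzed FBS and allowed 6 hr to adhere, to test compounds overnight (16 hr, 37 C) before measuring luciferase with ONE-Glo.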

C=CCCCCCC
inactive: Potency [1] | Potency [2] | Potency [3] | activation [4] 0.992% | max response [5] -3.21% | Potency [6] | Potency [7] | max response [8] -7.1% | max response [9] 3.39% | Potency [10] | max response [11] 3.09% | outcome [12]

CC(=O)Nc1ccc(N)cc1
inactive: Potency [1] | Potency [2] | Potency [3] | activation [4] -0.109% | Potency [6] | outcome [13] | Potency [7] | max response [8] 2.9% | max response [11] 9.42% | outcome [12]

Cc1ccco1
inactive: Potency [1] | Potency [2] | Potency [3] | activation [4] -0.591% | max response [5] -4.89% | Potency [6] | Potency [7] | max response [8] -4.14% | Potency [10] | max response [11] -0.023% | outcome [12]

Cc1c(C(=O)O)cccc1[N+](=O)[O-]
inactive: Potency [1] | Potency [2] | Potency [3] | activation [4] 1.63% | max response [5] -0.685% | Potency [6] | Potency [7] | max response [9] 6.06% | max response [11] 0.0854% | outcome [12]

Cc1c(N)cccc1[N+](=O)[O-]
inactive: Potency [1] | Potency [2] | Potency [3] | activation [4] -0.541% | max response [5] -5.39% | Potency [6] | Potency [7] | max response [8] 12.6% | max response [9] 11.6% | max response [11] -0.458% | outcome [12]

O=C(O)CNC(=O)c1ccc([N+](=O)[O-])cc1
inactive: Potency [1] | Potency [2] | Potency [3] | activation [4] 0.908% | max response [5] -1.61% | outcome [13] | Potency [7] | max response [8] 1.63% | max response [9] -4.53% | Potency [10] | max response [11] 1.39% | outcome [12]

NC(N)=S
inactive: Potency [1] | Potency [2] | Potency [3] | activation [4] 0.321% | max response [5] -4.91% | outcome [13] | Potency [7] | max response [8] -0.0983% | max response [9] -3.49% | Potency [10] | max response [11] -3.24% | outcome [12]

NC(=O)c1cccc([N+](=O)[O-])c1
inactive: Potency [1] | Potency [2] | Potency [3] | activation [4] 0.373% | max response [5] 2.42% | Potency [6] | Potency [7] | max response [8] -9.57% | max response [9] -1.82% | Potency [10] | max response [11] 6.83% | outcome [12]

CCOC(=O)C(C)C(C)=O (centres undefined)
inactive: Potency [1] | Potency [2] | Potency [3] | activation [4] 0.277% | max response [5] -3.29% | outcome [13] | Potency [7] | max response [8] -7.43% | max response [9] 2.57% | Potency [10] | max response [11] 4.21% | outcome [12]

CCCCN(CCO)CCCC
inactive: Potency [1] | Potency [2] | Potency [3] | activation [4] -0.692% | max response [5] -1.07% | Potency [6] | Potency [7] | max response [8] -4.16% | max response [9] -7.26% | Potency [10] | max response [11] 1.69% | outcome [12]

CC(C)CO
inactive: Potency [1] | Potency [2] | Potency [3] | activation [4] -1.47% | Potency [6] | Potency [7] | max response [8] -4.27% | max response [9] 4.23% | Potency [10] | max response [11] 1.55% | outcome [12]

O=[N+]([O-])c1ccc(NCCO)c(OCCO)c1
inactive: Potency [1] | Potency [2] | Potency [3] | activation [4] 0.85% | max response [5] -4.01% | outcome [13] | Potency [7] | max response [8] 6.98% | max response [9] -2.57% | Potency [10] | max response [11] -2.89% | outcome [12]

CCOCCOCC
inactive: Potency [1] | Potency [2] | Potency [3] | activation [4] 1.1% | max response [5] -2.27% | Potency [6] | Potency [7] | max response [9] 0.474% | Potency [10] | max response [11] -2.52% | outcome [12]

S=C([S-])NCCNC(=S)[S-].[Zn+2]
inactive: Potency [1] | Potency [2] | Potency [3] | activation [4] 0.897% and 8.85% and 0.332% | max response [5] -15.1% and -9.87% and -6.7% | Potency [6] | Potency [7] | max response [8] -3.47% and -31.7% and -9.84% | max response [9] 1.36% and -44.1% and -10.7% | Potency [10] | max response [11] -5.53% and -7.82% and -4.11%

O=Cc1ccccc1Cl
inactive: Potency [1] | Potency [2] | Potency [3] | activation [4] -0.0176% | Potency [6] | outcome [13] | Potency [7] | max response [8] -4.5% | max response [11] -0.844% | outcome [12]

FB(F)F
inactive: Potency [1] | Potency [2] | Potency [3] | activation [4] -0.371% | max response [5] -1.82% | outcome [13] | Potency [7] | max response [8] 3.97% | max response [9] -1.64% | Potency [10] | max response [11] -0.777% | outcome [12]

O=C(O)CNC(=O)c1ccc(CO)o1
inactive: Potency [1] | Potency [2] | Potency [3] | activation [4] -1.34% | Potency [6] | outcome [13] | Potency [7] | max response [8] -15.7% | max response [9] -5.2% | Potency [10] | max response [11] -7.08% | outcome [12]

O=C(O[C@@H](C(=O)O)[C@@H](OC(=O)c1ccccc1)C(=O)O)c1ccccc1
inactive: Potency [1] | Potency [2] | Potency [3] | activation [4] -0.0103% | max response [5] 3.38% | outcome [13] | Potency [7] | max response [8] -4.37% | Potency [10] | max response [11] 4.96% | outcome [12]
